Source: PubChem BioAssay (EPA / NIEHS)
Inconclusive results are not listed. Some compounds were tested as several samples or in several runs, with calls that do not always agree. Active and inactive are the calls of the source. The calls were made as follows: active = hit-call score of the fitted dose curve at least 0.9, where 1 is the maximum; inconclusive = response in the unintended direction; inactive = score below 0.9.

Test system: frog Estrogen Receptor (ER), gene 398734
Test: ATG_frER1_XSP2: Attagene TRANS-FACTORIAL Multi-Species (XSP2) HepG2 Assay for frog Estrogen Receptor (ER) (AID 2283821);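 also: hits raise reporter mRNA above DMSO baseline so potency means agonist or activator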
Experimental: ATG_XSP2_multi-species_TRANS is a cell-based, multiplexed assay created by modifying the existing Attagene TRANS-FACTORIAL system to include a panel of nuclear receptors from some or all the following species: human (Homo sapiens), mouse (Mus musculus), frog (Xenopus laevis), zebrafish (Danio rerio), chicken (Gallus gallus), and turtle (Chrysemys picta). The ECOTOX-FACTORIAL format uses HepG2, a human liver cell line, with measurements taken at 24 hours after chemical dosing in a 24-well plate. Xsp2 included 3 nM 6-alpha-fluorotestosterone and 1.5 nM norgestrel to stimulate the androgen receptor.ATG_frER1_XSP2 is one of 29 assay components measured or calculated from the ATG_XSP2_multi-species_TRANS assay. It is designed to make measurements of mRNA induction, a form of inducible reporter, as detected with fluorescence intensity signals by Reverse transcription polymerase chain reaction (RT-PCR) and Capillary electrophoresis technology.The assay endpoint ATG_frER1_XSP2 was analyzed in the positive analysis fitting direction relative to DMSO as the negative control and baseline of activity. Using a type of inducible reporter, measures of mRNA for gain-of-signal activity can be used to understand the reporter gene at the transcription factor-level as they relate to the gene ER. Furthermore, this assay endpoint can be referred to as a primary readout, because this assay has produced multiple assay endpoints where this one serves a reporter gene function. To generalize the intended target to other relatable targets, this assay endpoint is annotated to the nuclear receptor intended target family, where the subfamily is steroidal.
Human liver HepG2 cells are transiently transfected with multiple reporter transcription units (MRTUs) in 6-well plates using FuGene 6 reagent (Roche; 3 ml FuGene/1 mg DNA). The MRTU constructs are regulated by a cis-regulating element (promoter). […] A major difference between the CIS and TRANS system is that in CIS activities of endogenous TFs are measured, whereas the TRANS assay evaluates changes in activities of exogenous, chimeric NR-Gal4 proteins. […] At the end of 24 hour incubation, total RNA was isolated using TriZol reagent (Invitrogen). The isolated RNA is then reverse-transcribed using oligo(dT) primer and Mo-MLV reverse transcriptase (Invitrogen) with DNAse I (Ambion) treatment for 30 min. The one-tenth of the produced cDNA was amplified by PCR using Taq DNA polymerase (Invitrogen) and two reporter sequence-specific primers. The PCR products were fluorescently labeled by primer extension with 6-arboxyfluorescein (6-FAM) 5'-labeled reporter sequence-specific primer (2 min at 95 C, 20 s at 68 C and 10 min at 72 C) and these products were digested with 5U of HpaI (New England Biolabs) for 2h at 37 C. The fragments were purified using Qiaquick PCR columns (Qiagen), analyzed on an ABI 3130xL genetic analyzer (Applied Biosystems) with peak positions identified by using a set of X-rhodamine (ROX)-labeled MapMarker1000 molecular weight standards (BioVentures). The raw capillary electrophoresis data was processed using Attagraph software (Attagene).

**Q.** For `CC(C)(c1ccc(O)cc1)c1ccc(O)cc1`, which AC50 is on record?
**A.** 2640 nM (active)

**Q.** `CCCCC(CC)COC(=O)c1ccccc1C(=O)O` (configuration not stated) was tested. Which AC50 did it give?
**A.** 4220 nM (active)

**Q.** For `CN(C)C(=O)Nc1ccc(Cl)c(Cl)c1`, which outcome is on record?
**A.** inactive

**Q.** What about the AC50 of the same compound?
**A.** 19600 nM (active)

**Q.** `CC1(C)C(C=C(Cl)Cl)C1C(=O)OCc1cccc(Oc2ccccc2)c1` (configuration not stated) was tested. Which outcome did it give?
**A.** inactive

**Q.** What does the source list for `C#C[C@]1(O)CC[C@H]2[C@@H]3CCC4=CC(=O)CC[C@@H]4[C@H]3CC[C@@]21CC`?
**A.** AC50: 275 nM (active); outcome: inactive

**Q.** Which outcome does the source give for `CCN(Cc1c(F)cccc1Cl)c1c([N+](=O)[O-])cc(C(F)(F)F)cc1[N+](=O)[O-]` here?
**A.** inactive

**Q.** For `CC(C)CCCCCCc1ccc(O)cc1`, which AC50 is on record?
**A.** 750 nM (active)

**Q.** For `N[C@@H](Cc1cc(I)c(Oc2ccc(O)c(I)c2)c(I)c1)C(=O)O`, which AC50 is on record?
**A.** 3680 nM (active)

**Q.** What about the outcome of the same compound?
**A.** inactive

**Q.** With `O=C(c1ccc(O)cc1O)c1ccc(O)cc1O` as the compound, how does the AC50 read?
**A.** 1660 nM (active)

**Q.** `Oc1ccc(C(c2ccc(O)cc2)C(Cl)(Cl)Cl)cc1` was tested. Which outcome did it give?
**A.** inactive

**Q.** Which outcome does the source give for `CC(=O)S[C@@H]1CC2=CC(=O)CC[C@]2(C)[C@H]2CC[C@@]3(C)[C@@H](CC[C@@]34CCC(=O)O4)[C@H]12` here?
**A.** inactive

**Q.** Which outcome does the source give for `CSC(=O)c1cccc2nnsc12` here?
**A.** inactive

**Q.** With `CCCCC(CC)CN1C(=O)C2C3C=CC(C3)C2C1=O` (configuration not stated) as the compound, how does the outcome read?
**A.** inactive

**Q.** `C=CCOC(Cn1ccnc1)c1ccc(Cl)cc1Cl` (configuration not stated) was tested. Which outcome did it give?
**A.** inactive
